In PubChem BioAssay (EPA / NIEHS):
Some structures have more than one record in an assay (separate samples or runs), and their calls can disagree. Activity calls are given as the source filed them. The calls were made as follows: active = hit-call score of the fitted dose curve at least 0.9, where 1 is the maximum; inactive = score below 0.9.

assay: ATG_TAL_CIS: Attagene CIS-FACTORIAL HepG2 Assay for human TAL Basal Promoter (AID 2282966); conditions: HepG2 Attagene cis-factorial TAL promoter reporter; actives raise or lower the signal
Procedure: ATG_CIS is a cell-based, multiplexed-readout assay that uses HepG2, a human liver cell line, with measurements taken at 24 hours after chemical dosing in a 24-well plate.ATG_TAL_CIS is one of 52 assay component(s) measured or calculated from the ATG_CIS assay. It is designed to make measurements of mRNA induction, a form of inducible reporter, as detected with fluorescence intensity signals by Reverse transcription polymerase chain reaction (RT-PCR) and Capillary electrophoresis technology.Data from the assay component ATG_TAL_CIS was analyzed into 1 assay endpoint. This assay endpoint, ATG_TAL_CIS, was analyzed with bidirectional fitting relative to DMSO as the negative control and baseline of activity. Using a type of inducible reporter, measures of mRNA for gain or loss-of-signal activity can be used to understand the background control at the transcription factor-level as they relate to the gene . Furthermore, this assay endpoint can be referred to as a secondary readout, because this assay has produced multiple assay endpoints where this one serves a background control function. To generalize the intended target to other relatable targets, this assay endpoint is annotated to the background measurement intended target family, where the subfamily is internal marker.
Human liver HepG2 cells are transiently transfected with multiple reporter transcription units (MRTUs) in 6-well plates using FuGene 6 reagent (Roche; 3 ml FuGene/1 mg DNA). The MRTU constructs are regulated by a cis-regulating element (promoter). […] A major difference between the CIS and TRANS system is that in CIS activities of endogenous TFs are measured, whereas the TRANS assay evaluates changes in activities of exogenous, chimeric NR-Gal4 proteins. […] At the end of 24 hour incubation, total RNA was isolated using TriZol reagent (Invitrogen). The isolated RNA is then reverse-transcribed using oligo(dT) primer and Mo-MLV reverse transcriptase (Invitrogen) with DNAse I (Ambion) treatment for 30 min. The one-tenth of the produced cDNA was amplified by PCR using Taq DNA polymerase (Invitrogen) and two reporter sequence-specific primers. The PCR products were fluorescently labeled by primer extension with 6-arboxyfluorescein (6-FAM) 5'-labeled reporter sequence-specific primer (2 min at 95 C, 20 s at 68 C and 10 min at 72 C) and these products were digested with 5U of HpaI (New England Biolabs) for 2h at 37 C. The fragments were purified using Qiaquick PCR columns (Qiagen), analyzed on an ABI 3130xL genetic analyzer (Applied Biosystems) with peak positions identified by using a set of X-rhodamine (ROX)-labeled MapMarker1000 molecular weight standards (BioVentures). The raw capillary electrophoresis data was processed using Attagraph software (Attagene).

outcome, inactive:
CC(C)(O)c1ccc(CNC(=O)c2cccnc2Oc2ccc3nonc3c2)cc1
O=C1c2ccccc2C(=O)N1CCc1noc(-c2ccc(CN3CCCCCC3)s2)n1
Cc1occc1C(=O)Nc1ccc(C(=O)N2CCC(F)(F)/C(=C\C(=O)N3CCC(N4CCCCC4)CC3)c3ccccc32)cc1
OC12N=C(c3ccccc3)SC1Cc1cc(Cl)ccc12 (stereo not given)
CCOC(=O)O[C@H](C)OC(=O)c1ccc2c(c1)cc(C(=O)NC1CCN(C(C)C)CC1)n2Cc1cc(-c2ccc(Cl)s2)on1
Cc1ccc2oc(CN(Cc3ccccc3)C(=O)Nc3c(F)cc(F)cc3F)c(-c3ccc(Cl)cc3)c2c1
c1ccc2n[nH]nc2c1
c1ccc(C[n+]2cccc3ccccc32)cc1
CCCCCCCCOc1ccc(C(=O)c2ccccc2)c(O)c1
COc1cccc([C@H](O)C2CCN(CCc3ccc(F)cc3)CC2)c1OC
CC(C)(C)c1csc(-c2cc3cc(OCc4ccccc4CC(=O)O)ccc3o2)n1
O=C(O)c1ccccc1-n1cc(C(=O)O)c(=O)c2cc(Nc3c(F)cc(F)cc3Cl)c(Cl)cc21
CCCCCCCC[Si](OCC)(OCC)OCC
NC(=O)c1nc(-c2cccc(-c3cc(F)ccc3OCC(F)(F)C(F)(F)F)c2)n[nH]1
Cc1cn([C@H]2C[C@H](N=[N+]=[N-])[C@@H](CO)O2)c(=O)[nH]c1=O
Cc1cc2c(cc1C(F)(F)F)N(C(=O)Nc1ccc(Oc3cccnc3C)nc1)CC2
CCO[Si](CCCNC(N)=O)(OCC)OCC
CC[C@@H]1C[C@H](N(Cc2cc(C(F)(F)F)cc(C(F)(F)F)c2)C(C)=O)c2cc(C(F)(F)F)ccc2N1C(=O)OC(C)C
O=C1O[C@H]([C@@H](O)CO)C(O)=C1O
Cc1ccc(C(C)C)cc1
CCCC(=O)OCCC(C)C
CC(C)(c1cc(Br)c(O)c(Br)c1)c1cc(Br)c(O)c(Br)c1
CCCCCCCCCCCCO
O=c1[nH]sc2ccccc12
COc1ccc2cc(S(=O)(=O)N[C@H](CC(=O)N[C@H](Cc3ccc(CN4[C@H](C)CCC[C@@H]4C)cc3)C(=O)N(C)C(C)C)c3ccc4c(c3)OCO4)ccc2c1
Oc1ccc2ccccc2c1
COc1cc(C(=O)NC2CCN(C)CC2)ccc1Nc1ncc2c(n1)N(C1CCCC1)CC(F)(F)C(=O)N2C
CC1(C)NC(=O)N(c2ccc([N+](=O)[O-])c(C(F)(F)F)c2)C1=O
CCCCCCCCCC(=O)O
CCCCCCCCCCCC[N+](C)(C)C
CO[C@H]1/C=C/O[C@@]2(C)Oc3c(C)c(O)c4c(O)c(c(/C=N/N5CCN(C)CC5)c(O)c4c3C2=O)NC(=O)/C(C)=C\C=C\[C@H](C)[C@H](O)[C@@H](C)[C@@H](O)[C@@H](C)[C@H](OC(C)=O)[C@@H]1C
OCCO
CCCCOC(=O)CC(CC(=O)OCCCC)(OC(C)=O)C(=O)OCCCC
CC(=O)N1CCN(c2ccc(OC[C@H]3CO[C@](Cn4ccnc4)(c4ccc(Cl)cc4Cl)O3)cc2)CC1
Oc1ccccc1
O=CCCCC=O

AC50, active:
Cc1oc2c(NC(=O)c3c(Cl)cccc3Cl)cccc2c1C(C)(C)O 33.1 µM
CN1C(=O)N(c2ccccc2Br)Cc2cnc(Nc3ccc4c(c3)OCC(CO)O4)nc21 (stereo not given) 12.4 µM
CCCCCCCC[Si](OCC)(OCC)OCC 148 µM
CC(C)(c1cc(Br)c(O)c(Br)c1)c1cc(Br)c(O)c(Br)c1 43.7 µM
